# Source: PubChem BioAssay AID720541 (National Center for Advancing Translational Sciences (NCATS), 2013)
# “And” between values parts separate entries of the source, which are not always exact repeats. Equal values may be shown once. About 420 (32%) of roughly 1,300 compounds were called active. About 32% were inconclusive and are not listed. Calls follow the shape of the dose curve; as a rule, active = well fitted inhibition curve with a large enough effect; inconclusive = small, poorly fitted or top-dose-only effect; inactive = no such curve, though single readings can be large or run the other way. This is one part of the list. Where a structure was tested more than once in an assay, its records may differ in their call.
# Biological target: C-terminal-binding protein 1 (Homo sapiens) (UniProt Q13363)
# Test: qHTS for Inhibitors of the Phosphatase Activity of Eya2: Carboxyl-terminal binding protein (CtBP) Counterscreen for Cherry-picked Compounds; also: nearly all actives have a fitted effect of over 65% in size
# Details: purified protein-protein binding, AlphaScreen, 3 h; series mostly up to 46.1 µM
# Text: The Eya protein family is an essential co-activator of the Six1 transcription factor. Six1 is a developmental gene that is abnormally re-expressed in a large percentage of breast cancers. This over-expression plays a causal role in the initiation and metastatic development of breast cancers. The Eya family of protein is also found to contain a unique HAD phosphatase domain with protein tyrosine phosphatase activity which can potentially play a role in Six1-mediated breast tumorigenesis. Recently, Eya2 is found to dephosphorylate the histone variant H2AX and direct cells towards DNA repair instead of apoptosis in the event of DNA damage.
# A 1536 well format, fluorescence based qHTS assay was developed and used to target the phosphatase activity of Eya2 (AID 488837). In addition, a CtBP counterscreen was developed using the AlphaScreen technology to evaluate compound selectivity to target […]. The data herein reports the activity of the cherry-picked compounds against the CtBP AlphaScreen. Compounds that are active or have > 100 fold selectivity vs. the Eya2 activity were excluded for further characterization. Inactivity is the desired outcome for the CtBP counterscreen.
# NIH Chemical Genomics Center [NCGC]
# NIH Molecular Libraries Probe Centers Network [MLPCN]
# Assay Submitter (PI): Rui Zhao, University of Colorado Denver
# Four microliters of reagent (25 nM GST-E1A, 25 nM CtBP-6x HIS) was dispensed in a 1536 well Greiner plates. Twenty-three nanoliter of test compounds (final concentration of 2.5 nM - 46 uM) and positive control E1A peptide inhibitor (final concentration of 0.14 nM - 4.6 uM) were added to the plates using the Kalypsys pintool equipped with a 1536 pin head. The plates was then incubated at room temperature for 2 hours followed by addition of 1 uL Alpha bead donor / acceptor mix (20 ug/mL final concentration). The assay plates were incubated for additional 1 hour at room temperature and protected from light. The AlphaScreen signal was obtained using the PerkinElmer EnVision plate reader using the 680 nm excitation and 520 - 620 nm emission filters. The data was normalized to the E1A peptide inhibitor for maximum inhibition and DMSO treated wells as negative control.
# Potency is read from the fitted curve at half-maximal effect.
row,SMILES,Potency
1,COc1ccc(N=C2SC(C(=O)N3CCN(c4ccc([N+](=O)[O-])cc4)CC3)CC(=O)N2C)cc1 (centres undefined),inactive
2,Cc1ccc(NC(=O)CN2C(=O)S/C(=C\c3cc(Cl)c(OCC(=O)O)c(Cl)c3)C2=O)cc1,15.1 µM (active)
3,O=C(O)CSc1ccc2nnc(-c3cccnc3)n2n1,inactive and 13.5 µM (active)
4,S=c1[nH]nc(-c2ccccn2)n1/N=C/c1ccc(Br)s1,12 µM (active)
5,CCN(CC)C(=O)c1ccc(-c2nnc(Nc3ccc(C(=O)NC)cc3)c3ccccc23)cc1,16.9 µM (active)
6,CN(C)c1ccc(C=C2c3ccccc3-c3ccccc32)cc1,8.49 µM (active)
7,O=C(NCc1ccccc1)c1ccc2nc(-c3ccco3)c(-c3ccco3)nc2c1,16.9 µM (active)
8,O=C(Nc1ccc(Nc2ccccc2)cc1)c1ccc(Cl)cc1[N+](=O)[O-],inactive
9,COc1ccc(C(=O)Nc2ccc3nc(C)sc3c2)cc1S(=O)(=O)N1CCOCC1,21.3 µM (active)
10,COC(=O)c1cc2c(ccc3ccccc32)oc1=O,12 µM (active)
11,CC1CCCN(c2ccc3nc4ccccc4c(=O)n3n2)C1 (centres undefined),7.57 µM (active)
12,Cc1cccc(NC(=S)N(CCN2CCOCC2)Cc2cc3cc4c(cc3[nH]c2=O)OCCO4)c1,inactive
13,COc1ccccc1-c1noc2c1C(=O)N(Cc1cn(-c3ccc(Cl)cc3)nn1)CC2,inactive
14,C=CCn1c(C)cc(C(=O)COc2ccc(N(C)S(=O)(=O)c3ccc(NC(C)=O)cc3)cc2)c1C,inactive
15,CCC(=O)Nc1ccc(-c2nnc(SCc3ccccc3)n2C)cc1,inactive
16,O=C(Nc1ccc(S(=O)(=O)Nc2cnc3ccccc3n2)cc1)c1ccc(Cl)c([N+](=O)[O-])c1,2.13 µM (active)
17,CCN(CC)C(=O)c1ccc(O)c(OC)c1,inactive
18,CN(Cc1ccccc1F)c1nc(-c2cccnc2)nc2ccccc12,inactive
19,O=C1C=C(Nc2ccccc2)C(=O)c2ccccc21,4.26 µM (active)
20,O=C(CNC(=O)c1cccs1)OCC(=O)c1ccc(Cl)cc1,inactive
21,COc1cc(NC(=O)c2cccs2)c(OC)cc1NC(=O)CCn1nnc2ccccc21,12 µM (active)
22,O=c1c2ccccc2oc2nc3n(c(=O)c12)CCCS3,12 µM (active)
23,COc1ccc(CCNc2nc(-c3ccccn3)cs2)cc1OC,7.57 µM (active)
24,Cc1cc(NS(=O)(=O)c2ccc(NC(=O)c3cc4c(=O)n5ccccc5nc4s3)cc2)nc(C)n1,6.75 µM (active)
25,C[C@](N)(Cc1ccc(O)c(O)c1)C(=O)O,inactive

row,SMILES,Potency
1,CC(NC(=O)c1cc2c(s1)CS(=O)(=O)C2)c1ccccc1 (centres undefined),inactive
2,Cc1ccc(-n2nnnc2C(=Cc2ccc(N(C)C)cc2)c2nnnn2-c2ccc(C)cc2)cc1,inactive
3,CCOC(=O)N1CCN(S(=O)(=O)c2ccc(C(=O)NNc3nc4c(C)cc(C)cc4s3)cc2)CC1,inactive
4,CN(C)c1ccc(Sc2ccc3nc(N)nc(N)c3c2)cc1,6.75 µM (active)
5,Cc1nc2c(C(=O)Nc3ccc(N4CCCC(O)C4)cc3)snc2c(=O)[nH]1 (centres undefined),inactive
6,COc1cc([C@H]2Oc3cc([C@H]4Oc5cc(O)cc(O)c5C(=O)[C@@H]4O)ccc3O[C@@H]2CO)ccc1O,inactive
7,COc1ccccc1CNC(=O)CCCc1cn(C)c2ccccc12,inactive
8,Oc1c(Br)cc(Br)cc1CNc1cccc2cccnc12,5.36 µM (active)
9,CC(=O)N1CCCc2cc(S(=O)(=O)N3CCCC(C(=O)N4CCN(c5cc(C)ccc5C)CC4)C3)ccc21 (centres undefined),inactive
10,COc1ccc(Nc2nc(C(C)(C)C)nc3c2nnn3Cc2ccccc2Cl)cc1OC,inactive
11,CN1/C(=C\C(=S)NC(=O)c2ccccc2Cl)C(C)(C)c2ccccc21,15.1 µM (active)
12,COc1ccc(/C=C(/C#N)C(=O)Nc2ccc(O)cc2)cc1C(=O)O,6.75 µM (active)
13,O=C(O)C1=C[C@@H](c2csc3ccccc23)C[C@@H](OCc2ccc(CO)cc2)O1,inactive
14,CC(=O)Oc1cccc(C(=O)Nc2cccc(C(=O)Nc3ccccc3C(=O)O)c2)c1,8.49 µM (active)
15,COC(=O)c1ccc(NC(=O)CSc2nc(=O)n3cccc(C)c3n2)cc1,13.5 µM (active)
16,CC1CCN(C(=O)Nc2ccc3nc(-c4ccco4)c(-c4ccco4)nc3c2)CC1,15.1 µM (active)
17,CCCCC(=O)NC(c1cccc([N+](=O)[O-])c1)c1ccc2cccnc2c1O (centres undefined),inactive
18,O=S(=O)(O)c1ccc2c(N=Nc3ccc(S(=O)(=O)O)c4ccccc34)c(O)c(S(=O)(=O)O)cc2c1,9.53 µM (active)
19,Nn1c(SCC(=O)Nc2ccc3c(c2)OCCO3)nnc1-c1ccccn1,15.1 µM (active)
20,CCc1nnc(NS(=O)(=O)c2ccc(NCc3cc(Cl)cc(Cl)c3O)cc2)s1,4.26 µM (active)
21,CN1C(=O)/C(=C2\SC(=S)N(NC(=O)c3cccnc3)C2=O)c2ccccc21,15.1 µM (active)
22,O=C(NC1=C(Nc2ccc(F)cc2)C(=O)c2ccccc2C1=O)c1ccc(Cl)cc1,inactive
23,CC1CCC(=NNc2ccc(C(F)(F)F)cc2[N+](=O)[O-])CC1 (centres undefined),8.49 µM (active)
24,O=C(NC(=S)Nc1ccccc1N1CCCCC1)c1ccco1,inactive
25,O=c1c(CO)cc(CO)cc(CO)c1O,9.53 µM (active)

row,SMILES,Potency
1,COC(=O)c1ccc(OC(=O)c2cccnc2)cc1,inactive
2,Cc1csc(NC(=O)c2cc(=O)[nH]c3ccccc23)n1,19 µM (active)
3,N#Cc1c(=O)c2nc(NCc3ccccc3)ncc2n2ccccc12,4.26 µM (active)
4,CN(C)C(CNC(=O)c1ccc2c(c1)S(=O)(=O)c1ccccc1C2=O)c1ccco1 (centres undefined),inactive
5,CCC(C)c1ccc2oc(-c3ccc(NC(=O)c4ncn[nH]4)cc3)nc2c1 (centres undefined),13.5 µM (active)
6,CCOC(=O)c1cnc2c(C#N)cnn2c1N,10.7 µM (active)
7,COc1cc2[nH]cc(C(=O)NCc3ccccc3)c(=O)c2cc1OC,3.79 µM (active)
8,CCn1c2ccccc2c2cc(NC(=O)COC(=O)c3ccc(NC(=O)CC#N)cc3)ccc21,inactive
9,NC(=O)c1c(NC(=O)c2ccc(N3C(=O)CCC3=O)cc2)sc2c1CCCC2,0.478 µM (active)
10,CCOC(=O)CNC(=O)C1CCCN(c2ncccn2)C1 (centres undefined),inactive
11,COc1cc(NS(=O)(=O)c2ccc(N/C=C\C(=O)c3ccc(OC)c(OC)c3)cc2)nc(OC)n1,8.49 µM (active)
12,O=C(NN1C(=O)/C(=C/C=C/c2ccco2)SC1=S)c1ccncc1,12 µM (active)
13,NCC(=O)Nc1ccc(Cl)cc1C(=O)c1ccc[nH]1,inactive
14,CCSc1nnc(-c2ccc(S(=O)(=O)N3CCOCC3)cc2)n1C,inactive
15,CCNC(=O)/C(C#N)=C/c1c(N2CCN(c3ccccc3)CC2)nc2c(C)cccn2c1=O,12 µM (active)
16,COc1cc(C(C(=O)NC2CCCCC2)N(C(=O)Cc2c[nH]c3ccccc23)c2ccc(C)cc2)cc(OC)c1OC (centres undefined),inactive
17,Oc1c(C(Nc2nc3ccccc3s2)c2ccco2)ccc2cccnc12 (centres undefined),6.75 µM (active)
18,Cc1cccc(C)c1OCc1cc(C(=O)N2CCN(c3ccccc3)CC2C)no1 (centres undefined),inactive
19,Cc1[nH]n(-c2cccc3ccccc23)c(=O)c1C=Nc1ccc2[nH]c(=O)[nH]c2c1,7.57 µM (active)
20,CN1C(=O)NC(c2ccccc2)(C(F)(F)F)S/C1=C(/C#N)c1nnc(N2CCOCC2)n1-c1ccccc1 (centres undefined),inactive
21,Cc1cccc(Nc2nnc(SCC(=O)NCC3CCCO3)s2)c1 (centres undefined),15.1 µM (active)
22,O=C(CSc1ccc(-c2ccccn2)nn1)N1CCCCC1,7.57 µM (active)
23,Nc1[nH]nc2ncc3cc4ccccc4nc3c12,10.7 µM (active)
24,O=C(CCS(=O)(=O)c1ccc(Br)cc1)N1CCCCCC1,inactive
25,COc1ccc(CNC(=O)c2sc(=O)n(Cc3cc(Cl)ccc3OC)c2C)cc1,inactive

row,SMILES,Potency
1,COc1ccc(NC(=O)c2cc(-c3ccco3)nc3ccccc23)cn1,inactive
2,O=C(c1ccc2c(=O)n3c(nc2c1)CCCCC3)N1CCN(c2cccc(Cl)c2)CC1,16.9 µM (active)
3,CCN(CC)c1ccc(/C=C2\C=Cc3ccccc32)cc1,7.57 µM (active)
4,CCn1cc(C(=O)OCC(=O)c2cc(C)n(-c3ccccc3F)c2C)c(=O)c2ccc(C)nc21,16.9 µM (active)
5,CCc1nnc2c(N(C)C)nc3ccccc3n12,12 µM (active)
6,O=C(O)c1ccc(Nc2nc(-c3ccccc3)nc3ccccc23)cc1,9.53 µM (active)
7,CC1CN(C(=O)c2cc(S(=O)(=O)N(C)c3ccc(F)cc3)ccc2Cl)CC(C)O1 (centres undefined),inactive
8,Cc1cc(Nc2ccccc2C(=O)O)n(-c2cccc(Cl)c2)n1,7.57 µM (active)
9,O=C(Oc1cncc(Cl)c1)c1sccc1Cl,inactive
10,O=C(CCCl)Nc1cccc2cccnc12,8.49 µM (active)
11,Cc1ccc(C(=O)N/C(=C\c2ccco2)C(=O)NCCCn2ccnc2)cc1,3.79 µM (active)
12,O=C(Nc1ccc2nc(-c3ccco3)c(-c3ccco3)nc2c1)N1CCCC1,16.9 µM (active)
13,Cc1cc(C(=O)CSc2nc(N)cc(N)n2)c(C)n1C1CC1,inactive
14,COc1ccc(C(=O)Nc2ccc3c(c2)CCCN3C(=O)c2cccs2)c(OC)c1,7.57 µM (active)
15,Cc1ccc2c(/C=C/c3ccc(N(C)C)cc3)c(C)cnc2c1,10.7 µM (active)
16,Fc1cccc(Cc2c(-c3ccco3)nc3ccc(Br)cn23)c1,inactive
17,COc1ccc(C2NC(C(=O)O)Cc3c2[nH]c2ccccc32)cc1CN1CCN(c2ccc(F)cc2)CC1 (centres undefined),inactive
18,Cc1nn2c(c1-c1ccccc1)NC1=C(C(=O)CCC1)C2c1ccccc1 (centres undefined),inactive
19,O=c1cc(Nc2ccc3c(c2)OCO3)[nH]c(=O)n1-c1ccc(Br)cc1,inactive
20,COc1cc(OC)c(NC(=O)CN(C)S(=O)(=O)c2ccc(-c3ccc(=O)[nH]n3)s2)cc1Cl,6.01 µM (active)
21,COc1ccc2cc(C(=O)N3CCN(c4ccc(F)cc4)CC3)[nH]c2c1,inactive
22,COc1ccc(Nc2cc(C(=O)N3CCc4ccccc4C3)c3ccccc3n2)c(OC)c1,inactive
23,Cc1ccc(Nc2nc(NCCO)nc3c2cnn3C)cc1Cl,7.57 µM (active)
24,CCc1ccc2nc(N(CCN(C)C)C(=O)c3ccc4ncsc4c3)sc2c1,inactive
